The text below walks through data of PubChem BioAssay (NCATS).

Where “and” joins values, the source holds several entries; their conditions need not be identical. Equal values may be shown once. Records with an inconclusive call do not appear. A number with no mark means an inactive call. Calls of active or inactive are those of the source. Calls follow the shape of the dose curve; as a rule, active = well fitted inhibition curve with a large enough effect; inconclusive = small, poorly fitted or top-dose-only effect; inactive = flat fitted curve, though single readings scatter.

In one assay the test system is CRL-7250. Kind of assay: Cytotoxic Profiling of Annotated Libraries Using Quantitative High-Throughput Screening (AID 1296008). Also: potency is read from the fitted curve at half-maximal effect. As to max response: % is scaled to controls: 0 for no effect and ±100 for the full control effect. To be noted: Five cell lines viability, CellTiter-Glo ATP luminescence, 48-72 h; max response: active compounds read low. The method, boiled down: (§1)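 Cytotoxicity was measured as CellTiter-Glo ATP luminescence, read after 10 min at room temperature. Compound treatment of the cells lasted 48 or 72 hr at 37 degrees Celsius in a qHTS format.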
A general note: ATP-based viability assays read luminescence as a measure of living cells.

The test system of the next assay is HaCat. The assay is described as above. The conditions noted are these: Five cell lines viability, CellTiter-Glo ATP luminescence, 48-72 h; max response: active compounds read low. In short, it runs like this:
as §1

The next assay relates to KB-3-1. The description is as above. To be noted: Five cell lines viability, CellTiter-Glo ATP luminescence, 48-72 h; max response: active compounds read low. The method, boiled down:
as §1

Another assay has as its system NIH3T3. The assay is described as above. To be noted: Five cell lines viability, CellTiter-Glo ATP luminescence, 48-72 h; max response: active compounds read low. In short, it runs like this: as §1
In a further assay the test system is MCC-13. Kind of assay: qHTS assay to identify novel small-molecules to repurpose for Merkel cell carcinoma treatment (AID 1296009). Also: potency is read from the fitted curve at half-maximal effect. The conditions noted are these: MCC and control cell lines, CellTiter-Glo viability, 72 h; series mostly up to 46 µM. In short, it runs like this:
(§2)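 Cell viability, measured as CellTiter-Glo luminescence, was normalized between DMSO and no-cell wells. The cells had been exposed to 8- or 11-point compound dilutions for 72 hr at 37 degree celsius.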
A general note: qHTS replaces the single test concentration by a dilution series.

A further assay deals with MCC-26. Described as above. The conditions noted are these: MCC and control cell lines, CellTiter-Glo viability, 72 h; series mostly up to 46 µM. In short, it runs like this:
as §2

In the next assay the test system is P93_24. Kind of assay: qHTS profiling for inhibitors of Plasmodium falciparum proliferation (AID 504749).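 Also: 0% = DMSO vehicle and full inhibition = artemisinin control.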 To be noted: P. falciparum in erythrocytes, SYBR Green DNA, 72 h; series mostly up to 28.7 µM. In short, it runs like this: (§3)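 SYBR Green fluorescence of parasite DNA, read after lysis and overnight dark incubation, measured growth over 72 h in erythrocyte culture at 0.3% parasitemia and 2.5% hematocrit. Data normalised to DMSO and 0.29 uM artemisinin, with plate-drift correction.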

A further assay has as its system P94_40. Described as above. The conditions noted are these: P. falciparum in erythrocytes, SYBR Green DNA, 72 h; series mostly up to 28.7 µM. In short, it runs like this: as §3
A further assay deals with PC15. The assay is described as above. To be noted: P. falciparum in erythrocytes, SYBR Green DNA, 72 h; series mostly up to 28.7 µM. The method, boiled down: as §3
The next assay relates to PC26. Described as above. The conditions noted are these: P. falciparum in erythrocytes, SYBR Green DNA, 72 h; series mostly up to 28.7 µM. In short, it runs like this: as §3
Another assay relates to PC49. The assay is described as above. The conditions noted are these: P. falciparum in erythrocytes, SYBR Green DNA, 72 h; series mostly up to 28.7 µM. In short, it runs like this: as §3
The subject of a further assay is SC27B. The assay is described as above. The conditions noted are these: P. falciparum in erythrocytes, SYBR Green DNA, 72 h; series mostly up to 28.7 µM. The method, boiled down: as §3
A further assay concerns TAB109. The description is as above. The conditions noted are these: P. falciparum in erythrocytes, SYBR Green DNA, 72 h; series mostly up to 28.7 µM. The method, boiled down: as §3
The next assay has as its system TAB113. The description is as above. The conditions noted are these: P. falciparum in erythrocytes, SYBR Green DNA, 72 h; series mostly up to 28.7 µM. In short, it runs like this:
as §3

For the next assay, the system named is TAB165. The assay is described as above. To be noted: P. falciparum in erythrocytes, SYBR Green DNA, 72 h; series mostly up to 28.7 µM. The method, boiled down: as §3
Another assay has as its system PAD. Described as above. To be noted: P. falciparum in erythrocytes, SYBR Green DNA, 72 h; series mostly up to 28.7 µM. The method, boiled down:
as §3

The next assay relates to W2. The description is as above. To be noted: P. falciparum in erythrocytes, SYBR Green DNA, 72 h; series mostly up to 28.7 µM. In short, it runs like this:
as §3
Also: nearly all actives have a fitted effect of over 60% in size.

`CC1(COc2ccc3c(c2)ncn3-c2ccc3cccc(N4CCC(N)CC4)c3n2)COC1`: the Potency in the assay with CRL-7250 was 11.6 µM (active); with HaCat it was 20.6 µM (active); in the assay with KB-3-1, 5.9 µM (active); in the assay with NIH3T3, 2.96 µM (active); in the assay on MCC-13, 18.7 µM (active).

For `Cc1cc(OCCCS(C)(=O)=O)cc(C)c1-c1cccc(COc2ccc3c(c2)OC[C@H]3CC(=O)O)c1`, the figures for the max response with CRL-7250, in the assay with HaCat and in the assay on NIH3T3 were -33.3%, -16.3% and -18.7%, respectively. For the same molecule, the Potency result in the assay on MCC-13 and with MCC-26 was “inactive” each time.

For `COc1ccc2c(c1)CC[C@H]1[C@@H]2CC[C@]2(C)[C@@H](NCCCCCCN3C(=O)C=CC3=O)CC[C@H]12`, the max response was -3.42% with CRL-7250, 1.55% in the assay with HaCat, -4.66% in the assay on KB-3-1 and -1.24% with NIH3T3. For the same molecule, the Potency entry in the assay with MCC-13 and in the assay with MCC-26 was “inactive” each time.

Turning to `O=C1Nc2ccc(I)cc2C1=Cc1cc(Br)c(O)c(Br)c1`, the molecule was classed as inactive with CRL-7250. In addition, the results for the max response in the assay with HaCat, in the assay on KB-3-1 and in the assay on NIH3T3 were 4.95%, 8.65% and -9.84%, respectively. Moreover, the Potency entry in the assay with MCC-13 and with MCC-26 was “inactive” each time.

Turning to `CC(C)CN(C[C@@H](O)[C@H](Cc1ccccc1)NC(=O)O[C@H]1CO[C@H]2OCC[C@H]21)S(=O)(=O)c1ccc(N)cc1`, the Potency result in the assay on P93_24, in the assay on P94_40, with PC26, in the assay on SC27B, in the assay on TAB109 and in the assay on TAB113 was “inactive” in each case. For the same molecule, the Potency entry in the assay with TAB165, in the assay with MCC-13 and in the assay with MCC-26 was “inactive” throughout. Moreover, the result in the assay with PC15, in the assay on PC49, in the assay on KB-3-1 and with NIH3T3 was inactive. Besides, the max response with CRL-7250 was -22%; with HaCat, -16.8%.

`COC(=O)[C@H](c1ccccc1Cl)N1CCc2sccc2C1`: the max response is -2.92% in the assay on CRL-7250, -12% in the assay on HaCat and -0.568% with NIH3T3. For the same molecule, the outcome in the assay on KB-3-1 was inactive. Also, the Potency result in the assay with MCC-13 and in the assay with MCC-26 was “inactive” throughout.

In the case of `c1ccc(-c2oc3ncnc(NC[C@@H]4CCCO4)c3c2-c2ccccc2)cc1`, the max response was -6.45% in the assay with CRL-7250 and -3.81% in the assay on HaCat. Further, in the assay with NIH3T3, the Potency is 14.6 µM (active). In addition, the Potency result in the assay with MCC-13 and in the assay on MCC-26 was “inactive” in each case.

On to `C[C@H]1O[C@@H](n2cc(F)c(=O)[nH]c2=O)[C@H](O)[C@H]1O`, for which the max response in the assay with CRL-7250 is -14.8%; in the assay with HaCat, -27.2%; in the assay with KB-3-1, -15.3%. The Potency entry in the assay with MCC-13 and in the assay with MCC-26 was “inactive” each time.

With `Oc1ccc(C=Cc2cc(O)cc(O)c2)cc1`, the max response was -12.2% in the assay with CRL-7250, -24.3% in the assay with HaCat and -2.23% with KB-3-1. Besides, the Potency result with MCC-13 and with MCC-26 was “inactive” throughout.

Consider `CCCCC[C@H](O)C=C[C@H]1[C@H](O)CC(=O)[C@H]1CCCCCCC(=O)O`, for which the max response in the assay with CRL-7250 was -0.21%; in the assay on HaCat, -1.7%; in the assay with KB-3-1, -2.88%; in the assay on NIH3T3 it was -0.203%. Moreover, the Potency entry in the assay on MCC-13 and in the assay with MCC-26 was “inactive” in each case.

Regarding `Cc1csc(-c2nnc(Nc3ccc(Oc4ncccc4-c4ccnc(N)n4)cc3)c3ccccc23)c1`, in the assay with CRL-7250, the max response was -3.89% and -3.06%. Besides, the Potency with HaCat was 0.148 µM (active). In addition, the Potency result in the assay on MCC-26 is “inactive”.

For the molecule `O=C(O)c1nc(=O)[nH]c(=O)[nH]1`, the Potency result in the assay with P93_24, with P94_40, in the assay with PAD, in the assay on PC26, with SC27B and with TAB109 was “inactive” in each case. In addition, the Potency entry with TAB113, in the assay on TAB165, in the assay with W2, in the assay on MCC-13 and in the assay with MCC-26 was “inactive” in each case. In addition, the call in the assay on PC15 and in the assay on PC49 was inactive. Further, the max response in the assay on CRL-7250 was 1.07%; in the assay on HaCat, 1.83%; in the assay on KB-3-1, 13.7% and 2.52%; in the assay with NIH3T3, 0.163%.

`O=C1NC(=O)C(=Cc2ccc(-c3ccc(F)cc3O)o2)S1`: the max response was -7.89% with CRL-7250, -35.3% in the assay with HaCat and -4.39% in the assay with NIH3T3. Further, the Potency entry with MCC-13 and in the assay with MCC-26 was “inactive” in each case.

Take `COc1ccc(-c2ccc3ncc4c(c3c2)n(-c2ccc(N3CCNCC3)c(C(F)(F)F)c2)c(=O)n4C)cn1`: the max response in the assay with CRL-7250 was -103%. The Potency is 3.7 nM (active) and 58 nM (active) in the assay with HaCat; 16.6 nM (active) and 41.1 nM (active) in the assay on KB-3-1; 0.0053 µM (active) in the assay with NIH3T3; 0.372 µM (active) in the assay with MCC-26.

Regarding `COc1cc2c(cc1OC)[C@@H]1Cc3ccc(OC)c(OC)c3CN1CC2`, the max response with CRL-7250 is -7.12%; in the assay on HaCat, -3.71%; with KB-3-1, -25.3%; in the assay with NIH3T3, -3.25%. Moreover, the Potency result with MCC-13 and in the assay on MCC-26 was “inactive” in each case.

Take `CN(C)CCOc1ccc(C(=C(CCCl)c2ccccc2)c2ccccc2)cc1`: the max response is -7.14% in the assay with CRL-7250, -3.54% in the assay with HaCat and 7.38% with KB-3-1. Moreover, the result in the assay on NIH3T3 was inactive. Besides, the Potency entry with MCC-13 and in the assay on MCC-26 was “inactive” each time.

Turning to `CO[C@H]1/C=C\O[C@@]2(C)Oc3c(C)c(O)c4c(O)c(c5c(nc6cc(C)ccn65)c4c3C2=O)NC(=O)C(C)=CC=C[C@H](C)[C@H](O)[C@@H](C)[C@@H](O)[C@@H](C)[C@H](OC(C)=O)[C@H]1C`, the max response in the assay with CRL-7250 was 3.34%; with HaCat it was -2.46%; in the assay on KB-3-1 it was -2.96%; in the assay with NIH3T3 it was -4.51%. Also, the Potency entry in the assay with MCC-13 and in the assay on MCC-26 was “inactive” in each case.

Consider `O=C(c1ccc(F)c(F)c1Nc1ccc(I)cc1F)N1CC(O)([C@H]2CCCCN2)C1`, for which the Potency is 2.96 µM (active) with CRL-7250, 7.43 µM (active) with HaCat and 8.33 µM (active) in the assay on NIH3T3. Besides, in the assay on MCC-26, the Potency entry is “inactive”.

For `O=C1NC(=O)C(c2cnc3ccccn23)=C1c1cn2c3c(cccc13)CN(C(=O)N1CCOCC1)CC2`, the Potency in the assay with CRL-7250 is 0.0166 µM (active). In addition, the max response is -40.4% in the assay with HaCat and -24.9% in the assay with NIH3T3.

As for `CNC(=O)c1cc(COc2nnc(Nc3ccc(Cl)cc3)c3ccoc23)ccn1`, the max response with CRL-7250 was -22.5%; in the assay on HaCat, 1.3%; with KB-3-1 it was -2.71%; in the assay with NIH3T3, -16.8%. Besides, the Potency result with MCC-13 and in the assay on MCC-26 was “inactive” throughout.

On to `CC(C)Oc1cc(Nc2nc(N[C@@H](C)c3ccc(F)cn3)ncc2Cl)[nH]n1`, for which the Potency in the assay on CRL-7250 is 2.64 µM (active); with KB-3-1, 10.5 µM (active); in the assay with NIH3T3 it was 5.26 µM (active); in the assay on MCC-26, 14.8 µM (active). Further, the max response in the assay on HaCat is -29.2%.
